aSyn UTR act = Activators via SNCA 5'UTR binding, MLPCN; alpha-synuclein 5'UTR reporter, activators screen; activity score, % (tested at 7.5 µM), hits read low; 300,000 compounds, 7.1% hits; AID 1814, 2009; in the data active means activity score below about -60%
The depositor's hits bear a star. Not all results are given here.

SMILES | aSyn UTR act
Oc1cccc(/C=N/Nc2ncnc3c2ncn3Cc2ccccc2)c1 | -77*
N/C(=N\OC(=O)COc1ccccc1)c1ccccn1 | -69*
O=[N+]([O-])c1ccc2nc(-c3ccccc3)oc2c1 | -224*
O=C(Cc1ccccn1)c1ccc(Cl)cc1 | -164*
C=CCN1C(=O)/C(=C2/Sc3ccc(OC)cc3N2C)SC1=Nc1ccc(OC)cc1 | -79*
O=C(N/N=C/C(Br)=C/c1ccccc1)c1cnccn1 | -110*
CN(C)S(=O)(=O)c1cccc(NC(=O)c2ccc3c(c2)OCCO3)c1 | -119*
c1ccc2nc(SCc3cn4ccccc4n3)cnc2c1 | -66*
O=C(COc1ccccc1F)N/N=C1\CCCc2ccccc21 | -162*
O=C(N/N=C\c1c(O)ccc2ccccc12)c1ccc(Cn2cccn2)o1 | 92
Cc1cccc(OCC(=O)Nc2ccc3c(c2)nc2n3CCOC2)c1 | -69*
C=CCNC(=S)NNC(=O)COc1ccc2cc(Br)ccc2c1 | -157*
Cc1ccc(-n2nc(C)c(NC(=O)CCl)c2C)cc1 | -146*
COc1cc(/C=N/Nc2nc3ccccc3o2)cc(OC)c1O | -86*
Cc1ccc(/C=N/NC(=O)Nc2ccccc2)o1 | -80*
CC(C)(C)c1cnnn1-c1ccc(/C=N/Nc2ccc([N+](=O)[O-])cc2)cc1 | -95*
Fc1ccc(-c2nnc(Cc3ccc(Cl)cc3)o2)cc1 | -86*
Cc1ccc2[nH]c(C(=O)N/N=C/c3ccc([N+](=O)[O-])cc3)c(C)c2c1 | -63*
COc1ccc(/C=C/C(=O)NC(=S)N2CCSCC2)cc1 | -65*
COc1cccc(OCc2cc(/C=N/NC(=O)c3ccn[nH]3)ccc2OC)c1 | -71*
Cc1ccsc1/C=N\NC(=O)c1n[nH]c2c1CCC2 | 69
CC1CCCN(C(=O)Nc2ccc(Br)cc2Cl)C1 (stereo not given) | -91*
COC(=O)c1ccc2nc(NC(=O)C(C)C)sc2c1 | -74*
CN(C)S(=O)(=O)N1CCC(Oc2ccc(C(=O)NC3Cc4ccccc4C3)cc2)CC1 | -65*
CCOc1ccc(-c2cc(C(=O)N/N=C(\C)c3cccnc3)c3ccccc3n2)cc1 | -92*
SMILES | aSyn UTR act
O=C(CCl)Nc1ccc(N=Nc2ccccc2)cc1 | -63*
CCc1ccc(Nc2cc(=O)n(C3CCCCC3)c(=O)[nH]2)cc1 | -79*
CC1=C(C(=O)Nc2ccccn2)C(c2ccc(Cl)cc2)NC(=S)N1 (stereo not given) | -122*
CCCCN(C)S(=O)(=O)c1ccc(C(=O)N(CCN(C)C)c2nc3ccc(C)cc3s2)cc1 | -74*
Cc1ccc(NC(=O)c2cccs2)cc1 | -145*
Cc1cc(C)nc(Nc2ccc(C(=O)O)cc2)n1 | -157*
COc1ccc(C2=NN(CN3C(=O)C(=O)c4ccccc43)C(c3ccc(Br)cc3)C2)cc1 (stereo not given) | -115*
COCC(C)N=C1NN=C(c2c[nH]c3ccccc23)CS1 (stereo not given) | -66*
COc1ccccc1OCC(=O)N/N=C1\CCc2ccccc21 | -143*
CCc1nnc(NC(=O)c2sc3nc4c(cc3c2N)CCCCC4)s1 | -138*
Cc1cc(C(=O)N/N=C/c2cc(Br)cc(Br)c2OC(=O)c2cccc(F)c2)n[nH]1 | 70
CC(C)(C)C(=O)O/N=C(\N)c1ccc(-c2csnn2)cc1 | -131*
CCOC(=O)N1CCN(C(=O)c2ccc3c(c2)sc2nc(-c4ccccc4)cn23)CC1 | -109*
COc1ccc(NC(=O)c2cc(C)no2)cc1 | -65*
COc1ccc(C2=Nn3c(nnc3-c3ccc(OC)cc3)SC2)cc1 | 100
CCOC(=O)/C(C#N)=C/C=C1/C=CC=CN1C | -63*
Cc1cc(N2CCN(C(=O)c3ccco3)CC2)n2ncc(-c3ccccc3)c2n1 | -78*
CCOc1ccc(Nc2cc(C)c3ccccc3n2)cc1 | -85*
O=C(c1cc(-c2cccc(Cl)c2)on1)N1CCCC1 | -182*
CN1CCN(c2nc(-c3cc4ccccc4o3)cs2)CC1 | -142*
C=CCn1c(-c2ccc(OC)cc2)nc2ccccc21 | -73*
Cc1ccc(-c2nnc(/C=C/c3ccccc3)o2)cc1 | -136*
COc1ccccc1C(=O)NNC(=O)c1ccc(F)cc1 | -92*
Cc1c(C(=O)OC2CCCC2C)[nH]c2c1C(=O)CCC2 (stereo not given) | -92*
COc1cc(/C=N/NC(=O)c2cccc([N+](=O)[O-])c2)ccc1OCc1ccc(C)cc1 | -99*
SMILES | aSyn UTR act
COc1ccc(/C=C/C(=O)Nc2cc(C)nn2-c2nc3ccccc3[nH]2)cc1 | -85*
COc1ccc(/C=C2\SC(=S)N(Cc3cccnc3)C2=O)cc1C | -127*
Brc1ccc(/C=N/Nc2ccccc2)cc1 | -92*
COc1cc(/C=C(\C#N)c2nc3c(s2)CCCC3)ccc1O | -158*
Cc1nc2cc(NC(=O)Nc3nccs3)ccc2n1C | -99*
Brc1ccsc1-c1csc(-c2ccncc2)n1 | -106*
S=C(c1ccc(-c2ccccc2Cl)o1)N1CCCCC1 | -170*
COc1ccc(C(=S)Nc2ccc(C)cc2)cc1 | -153*
CC(C)Oc1cccc(-c2cc(C(=O)NC(=S)N(C)c3ccccc3C(=O)O)c3ccccc3n2)c1 | -75*
Cc1nc2ccc(S(=O)(=O)Nc3cc(-c4nc5cccnc5s4)ccc3C)cc2s1 | -85*
CC(=O)c1ccc(N2CCc3ccccc3C2)c([N+](=O)[O-])c1 | -68*
O=C(C[n+]1cc(-c2ccccc2)n2c1CCC2)Nc1nc(-c2ccccc2)cs1 | -73*
O=C1N=C(N2CCCCC2)SC1=C1CCCCC1 | -89*
Cc1ccc(-c2csc(NC(=O)CSC3=NCCS3)n2)cc1 | -99*
CCCOc1cccc(C(=O)Nc2ccc(Br)cc2F)c1 | -161*
C/C(=N\NC(=O)c1cccs1)c1ccc2c(c1)OCO2 | -74*
COc1ccccc1/C=C/C(=O)N1CCC(c2ccccc2)C1 (stereo not given) | -177*
CC(C)(C)c1ccc(OCCCC(=O)N2CCOCC2)cc1 | -104*
O=c1c(Cl)c(Cl)cnn1Cc1nnc(-c2ccccc2Br)o1 | -66*
Cc1cccc(/C=N/c2sc3c(c2C#N)CCN(Cc2ccccc2)C3)c1O | -74*
Cc1c(CCC(=O)O)c(=O)oc2cc3oc4c(c3cc12)CCCC4 | 68
CC(=O)Oc1ccc(-c2nc(-c3cccnc3)no2)cc1 | -93*
CC1CCCCN1CCCNC(=O)c1ccc2nc(N3CCCCC3)sc2c1 (stereo not given) | -326*
O=C(NC(=S)Nc1cnc2ccccc2c1)c1ccccc1 | -171*
COc1cc(C)ccc1OCc1cc(C(=O)NC(C)Cn2cncn2)no1 (stereo not given) | -155*
SMILES | aSyn UTR act
Cc1ccc(-c2nnc(NC3CCCC3)s2)cc1 | -143*
CCOc1ccc2nc(SCC(=O)c3ccccc3)sc2c1 | -100*
CCc1ccc2c(c1)C(=O)c1ccccc1C2=O | -199*
COc1ccc(Nc2nc(N)c3ccccc3n2)c(OC)c1 | -198*
COc1ccc(/C=C2\CCC/C(=C\c3ccc(OC)c(OC)c3OC)C2=O)c(OC)c1OC | -71*
O=C(NCc1ccccn1)C(=O)Nc1ccccc1 | -150*
COC(=O)c1cn(CCOc2ccccc2)c2ccccc12 | -153*
COc1cc2ccccc2cc1C(=O)Nc1ccc(C)cn1 | -87*
Brc1ccc(NC2=Nc3ccccc3CC2)cc1 | -172*
Cc1cccc2sc(NNC(=O)c3ccc(S(=O)(=O)N4CCCC(C)C4)cc3)nc12 (stereo not given) | 78
Cn1cccc1C(=O)OCC(=O)Nc1ccc2c(c1)CCC2 | -138*
CC(C)(C)C(=O)N1CCc2cc(-c3csc(N)n3)ccc21 | 66

Bioassay records from PubChem BioAssay.
